According to PubChem BioAssay (NCATS):
Several values for one entry are separate records, joined by “and”; a condition that tells them apart may be missing. Identical values can stand only once. Inconclusive results are not listed. Activity calls are given as the source filed them. The call rests on the fitted dose curve; in most records, active means well fitted inhibition curve with a large enough effect; inconclusive means small, poorly fitted or top-dose-only effect; inactive means no such curve, though single readings can be large or run the other way. Residues, ends and D or L forms follow the SMILES beside them. *: point of attachment. Cbz = O=C(OCc1ccccc1)*; CH2Cl = ClC*

test system: not listed separately; test: qHTS for Inhibitors of the Aldehyde Dehydrogenase Family (ALDH1A2, ALDH1A3, ALDH2, ALDH3A1) (AID 2061307); conditions: ALDH inhibition qHTS; series mostly up to 50.3 µM; further: nearly all actives have a fitted effect of over 50% in size; on Potency: test system not described further here
Potency means the concentration at half of the fitted maximal effect.

SMILES | Potency
COc1ccc(-n2ccnc(NCc3ccc(Cl)cc3)c2=O)cc1 | inactive
Cc1ccc(OCCn2c(CCNC(=O)c3ccccc3[N+](=O)[O-])nc3ccccc32)cc1 | inactive
COc1ccnc(NC(=S)N2CCN(c3cccc(C(F)(F)F)c3)CC2)c1 | 8.91 µM (active)
O=C(O)c1cccnc1SC1=NS(=O)(=O)c2ccccc21 | inactive
Cc1ccc(-c2nn3c(C)nnc3s2)cc1NCc1ccc(-c2cccc(Cl)c2)o1 | 3.57 µM (active)
COc1ccc(N2CCN(c3nc(C(=O)NCc4cccc(C)c4)cs3)CC2)cc1 | 2.51 µM (active)
Fc1c(-c2ccc3ncnc(NCc4cccs4)c3c2)ccc2c1OCO2 | inactive
NC(=O)C1CCN(c2nccc(-c3ccc4c(c3)OCCO4)n2)CC1 | 7.98 µM (active)
CC(C)(C)OC(=O)N1CCN(c2ccc(NCc3cncc(-c4ccc(C#N)cc4)c3)cc2)CC1 | 0.634 µM (active)
CC(=O)N1CCN(c2ccc(NCc3ccc(-c4ccc(Br)cc4)o3)cc2)CC1 | 2.01 µM (active)
COc1ccc(S(=O)(=O)Nc2cccc(-c3ccc(N4CCCCCC4)nn3)c2)c(OC)c1 | 28.2 µM (active) and 2.51 µM (active)
Oc1ccc(CNc2ccccc2F)c2cccnc12 | inactive
N#Cc1c(-c2ccc(C(=O)c3ccc(O)cc3)cc2)no[n+]1[O-] | 11.3 µM (active)
O=C(CN1C(=O)N/C(=C\c2cccn2-c2cccc(C(=O)O)c2)C1=O)Nc1ccc(F)cc1 | inactive
Cc1ccc2nc3sc(C(=O)NCCN4CCOCC4)cc3cc2c1 | inactive
N#Cc1c(-c2ccc3c(c2)OCO3)no[n+]1[O-] | 1.13 µM (active)
Cn1ncc2c(C(=O)NCC(F)F)cc(-c3cccc(C(F)(F)F)c3)nc21 | inactive
COc1ccc(-c2ccc(CNc3ccc(N4CCN(C(=O)OC(C)(C)C)CC4)cc3)o2)cc1 | inactive
O=Cc1c(-c2ccccc2)no[n+]1[O-] | 0.565 µM (active)
O=c1c(Nc2ccc(Cl)c(Cl)c2)c(Nc2nnc(-c3ccncc3)s2)c1=O | 11.3 µM (active)

SMILES | Potency
CC(C)C[C@H](NC(=O)CNC(=O)OCc1ccccc1)C(=O)N[C@@H](Cc1ccccc1)C(=O)CCl (Cbz-Gly-Leu-Phe-CH2Cl) | inactive
CC(=O)Nc1ccc(Nc2nc3c(S(=O)(=O)c4cccc(Cl)c4)nnn3c3ccsc23)cc1 | inactive
COc1ccccc1-c1cc(-c2ccccc2OC)c2onc(C)c2n1 | inactive
Cc1c(NC(=O)c2cc3c(s2)CCCC3)cccc1-c1cn(C)c(=O)c(Nc2ccc(C3C(=O)N(C)CCN3C)cc2)n1 (stereo not given) | 10 µM (active)
CN(CC(=O)Nc1ccc(N2CCOCC2)cc1)Cc1c(O)ccc2ccccc12 | 2.83 µM (active)
COc1ccc(Nc2ncc(C(=O)N3CCN(c4ccc(F)cc4)CC3)c3ccccc23)cc1 | 15.8 µM (active)
O=C1Cc2cc(C(=O)c3ccco3)ccc2N1 | 0.565 µM (active)
CC(=O)c1ccc(NC(=O)CSc2ccc3nc(-c4ccccc4)cn3n2)cc1 | 0.0576 µM (active)
Cc1nc(SCC(=O)c2ccc(F)cc2)n[nH]1 | inactive
Cc1ccc(-n2c(=O)c3c(cnn3C)n(CC(=O)Nc3ccccc3C)c2=O)cc1 | inactive
CC(=O)Nc1sc2c(c1-c1cccc(F)c1)CCNC2 | inactive
O=C(Nc1cc(Cc2ccccc2)ccn1)c1ccc(-c2cccc([N+](=O)[O-])c2)o1 | 7.08 µM (active)
CCOc1cc(CNc2ccc(C(=O)O)cc2)ccc1OCc1ccccc1 | inactive
COc1ccc(C2Nc3ccccc3C(=O)N2Cc2ccco2)cc1COc1cccc(NC(C)=O)c1 (stereo not given) | 12.7 µM (active)
Oc1ccc(CNc2cccnc2)c2cccnc12 | 7.98 µM (active)
CC(C)(C)OC(=O)N1CCN(c2ccc(NCc3ccc(-c4ccccc4F)o3)cc2)CC1 | 12.7 µM (active)
COc1ccc(C2Nc3ccccc3C(=O)N2CC(C)(C)C)cc1COc1ccc(NC(C)=O)cc1 (stereo not given) | 1.59 µM (active)
Cc1cccc(CNc2ccnc(-c3cccc4ccccc34)n2)c1 | inactive
Cc1noc(C)c1-c1cccc(-c2nn3c(=O)cc(N4CCNCC4)nc3s2)c1 | 0.891 µM (active)
CC(=O)c1ccc(N2CCN(S(=O)(=O)c3ccc4c(c3)C(C)(C)C(=O)N4)CC2)cc1 | inactive

molecular target: Retinaldehyde dehydrogenase 3 (Homo sapiens) (UniProt P47895); test: qHTS for Inhibitors of the Aldehyde Dehydrogenase Family (ALDH1A3) Confirmatory screens (AID 2061311); conditions: ALDH inhibition qHTS; series mostly up to 46 µM; further: nearly all actives have a fitted effect of over 60% in size

SMILES | Potency
COc1ccc(-n2ccnc(NCc3ccc(Cl)cc3)c2=O)cc1 | inactive
Cc1ccc(OCCn2c(CCNC(=O)c3ccccc3[N+](=O)[O-])nc3ccccc32)cc1 | inactive
COc1ccnc(NC(=S)N2CCN(c3cccc(C(F)(F)F)c3)CC2)c1 | 7.12 µM (active)
O=C(O)c1cccnc1SC1=NS(=O)(=O)c2ccccc21 | inactive
Cc1ccc(-c2nn3c(C)nnc3s2)cc1NCc1ccc(-c2cccc(Cl)c2)o1 | 12.7 µM (active)
COc1ccc(N2CCN(c3nc(C(=O)NCc4cccc(C)c4)cs3)CC2)cc1 | inactive
Fc1c(-c2ccc3ncnc(NCc4cccs4)c3c2)ccc2c1OCO2 | inactive
NC(=O)C1CCN(c2nccc(-c3ccc4c(c3)OCCO4)n2)CC1 | 14.1 µM (active)
CC(C)(C)OC(=O)N1CCN(c2ccc(NCc3cncc(-c4ccc(C#N)cc4)c3)cc2)CC1 | inactive
CC(=O)N1CCN(c2ccc(NCc3ccc(-c4ccc(Br)cc4)o3)cc2)CC1 | 25.2 µM (active)
COc1ccc(S(=O)(=O)Nc2cccc(-c3ccc(N4CCCCCC4)nn3)c2)c(OC)c1 | inactive
Oc1ccc(CNc2ccccc2F)c2cccnc12 | inactive
N#Cc1c(-c2ccc(C(=O)c3ccc(O)cc3)cc2)no[n+]1[O-] | 15.8 µM (active)
O=C(CN1C(=O)N/C(=C\c2cccn2-c2cccc(C(=O)O)c2)C1=O)Nc1ccc(F)cc1 | inactive
Cc1ccc2nc3sc(C(=O)NCCN4CCOCC4)cc3cc2c1 | inactive
N#Cc1c(-c2ccc3c(c2)OCO3)no[n+]1[O-] | inactive
Cn1ncc2c(C(=O)NCC(F)F)cc(-c3cccc(C(F)(F)F)c3)nc21 | 0.794 µM (active)
COc1ccc(-c2ccc(CNc3ccc(N4CCN(C(=O)OC(C)(C)C)CC4)cc3)o2)cc1 | inactive
O=Cc1c(-c2ccccc2)no[n+]1[O-] | 4 µM (active)
O=c1c(Nc2ccc(Cl)c(Cl)c2)c(Nc2nnc(-c3ccncc3)s2)c1=O | 11.2 µM (active)

SMILES | Potency
CC(C)C[C@H](NC(=O)CNC(=O)OCc1ccccc1)C(=O)N[C@@H](Cc1ccccc1)C(=O)CCl (Cbz-Gly-Leu-Phe-CH2Cl) | inactive
CC(=O)Nc1ccc(Nc2nc3c(S(=O)(=O)c4cccc(Cl)c4)nnn3c3ccsc23)cc1 | 28.2 µM (active)
COc1ccccc1-c1cc(-c2ccccc2OC)c2onc(C)c2n1 | 25.1 µM (active)
Cc1c(NC(=O)c2cc3c(s2)CCCC3)cccc1-c1cn(C)c(=O)c(Nc2ccc(C3C(=O)N(C)CCN3C)cc2)n1 (stereo not given) | 2 µM (active) and 7.94 µM (active)
CN(CC(=O)Nc1ccc(N2CCOCC2)cc1)Cc1c(O)ccc2ccccc12 | 15.9 µM (active)
COc1ccc(Nc2ncc(C(=O)N3CCN(c4ccc(F)cc4)CC3)c3ccccc23)cc1 | inactive
O=C1Cc2cc(C(=O)c3ccco3)ccc2N1 | 0.896 µM (active)
CC(=O)c1ccc(NC(=O)CSc2ccc3nc(-c4ccccc4)cn3n2)cc1 | 0.258 µM (active)
Cc1nc(SCC(=O)c2ccc(F)cc2)n[nH]1 | inactive
Cc1ccc(-n2c(=O)c3c(cnn3C)n(CC(=O)Nc3ccccc3C)c2=O)cc1 | 22.4 µM (active)
CC(=O)Nc1sc2c(c1-c1cccc(F)c1)CCNC2 | inactive
O=C(Nc1cc(Cc2ccccc2)ccn1)c1ccc(-c2cccc([N+](=O)[O-])c2)o1 | 7.94 µM (active)
CCOc1cc(CNc2ccc(C(=O)O)cc2)ccc1OCc1ccccc1 | 0.199 µM (active)
COc1ccc(C2Nc3ccccc3C(=O)N2Cc2ccco2)cc1COc1cccc(NC(C)=O)c1 (stereo not given) | 11.3 µM (active)
Oc1ccc(CNc2cccnc2)c2cccnc12 | 4.49 µM (active)
CC(C)(C)OC(=O)N1CCN(c2ccc(NCc3ccc(-c4ccccc4F)o3)cc2)CC1 | inactive
COc1ccc(C2Nc3ccccc3C(=O)N2CC(C)(C)C)cc1COc1ccc(NC(C)=O)cc1 (stereo not given) | 15.8 µM (active)
Cc1cccc(CNc2ccnc(-c3cccc4ccccc34)n2)c1 | inactive
Cc1noc(C)c1-c1cccc(-c2nn3c(=O)cc(N4CCNCC4)nc3s2)c1 | 17.8 µM (active)
CC(=O)c1ccc(N2CCN(S(=O)(=O)c3ccc4c(c3)C(C)(C)C(=O)N4)CC2)cc1 | 5.01 µM (active)
